Consider 88 molecules from PubChem BioAssay AID493056 (National Center for Advancing Translational Sciences (NCATS), 2011).

Hit rate of the full screen: of about 360,000 compounds, about 2,400 (0.67%) were called active. This excerpt belongs to a sample that is enriched for actives. Unmarked numbers belong to inactive results. Rule as the data show it: active = enhancement above about 30%; inactive = the rest.

Chain of Thyrotropin-releasing hormone receptor (Homo sapiens) (P34981 whole entry, looked up): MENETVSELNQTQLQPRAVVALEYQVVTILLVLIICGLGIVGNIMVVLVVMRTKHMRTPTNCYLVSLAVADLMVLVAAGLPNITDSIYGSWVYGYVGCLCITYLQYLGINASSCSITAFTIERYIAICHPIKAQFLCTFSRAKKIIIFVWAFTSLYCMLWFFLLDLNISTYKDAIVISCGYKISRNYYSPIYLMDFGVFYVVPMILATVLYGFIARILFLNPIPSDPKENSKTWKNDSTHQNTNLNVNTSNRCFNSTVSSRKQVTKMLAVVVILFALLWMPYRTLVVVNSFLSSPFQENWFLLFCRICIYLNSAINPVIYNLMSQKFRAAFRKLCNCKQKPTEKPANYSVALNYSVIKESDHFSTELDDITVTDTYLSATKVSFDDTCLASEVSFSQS

The experiment addresses Thyrotropin-releasing hormone receptor (Homo sapiens) (UniProt P34981). Kind of experiment: qHTS for Small Molecule Agonists and Allosteric Enhancers of Human TRH Receptor: Primary Screen for Enhancers. Also: 0% is about no effect. The note with it: TRHR cells, fluo-8 calcium fluorescence, EC20 TRH enhancement; at 2 µM; stronger effect = higher value. The method, boiled down: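 TRHR-expressing cells loaded with fluo-8 calcium dye were read kinetically (ex 480/em 530) during compound addition, then stimulated with an EC20 of TRH (10 nM final). Enhancement of the Gq-mediated intracellular calcium response was scored.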
Turning to `O=C(Nc1nnc(C2CC(=O)N(c3ccc(Cl)cc3)C2)s1)c1ccco1` (stereo not drawn), the enhancement is -3.65%. Regarding `N/C(=N\OC(=O)c1ccc2c(c1)OCO2)c1ccc(Br)cc1`, the enhancement is -2.97%.

For the molecule `CC1CCN(CC(=O)c2c[nH]c3ccccc23)CC1`, the enhancement is 38% (active). Take `COc1cc(OC)cc(C(=O)NCCc2csc3nc(-c4ccccc4F)nn23)c1`: the enhancement is -2.81%. Consider `COc1cccc(C(=O)NCCSc2ccc(Br)cc2)c1`, for which the enhancement is 31.9% (active). Consider `CCOC(=O)CNC(=O)c1cc2c(=O)n3cccc(C)c3nc2s1`, for which the enhancement was -2%. Then `CCN(CC)c1ccc(C2C(C(N)=O)=C(C)Nc3nc(SCc4ccccc4)nn32)cc1` (stereo not drawn), with 3.72%; and `CCCC(=O)C1=C(N(C)c2ccccc2)CC(C)(C)C(C(=O)OC)C1=O` (stereo not drawn), with 36.8% (active); and `CCCn1c(C2CCCN2c2nc(-c3ccc(OC)cc3)cs2)nc2ccccc21` (stereo not drawn), with -1.81%.

In the case of `COc1ccc(CCNC(=O)CCCn2c(=O)c3ccccc3n(Cc3ccc(F)cc3Cl)c2=O)cc1OC`, the enhancement was 4.63%. As to `Cc1cccc(N2CCN(C(=O)CN(C)S(=O)(=O)c3ccc4c(c3)CCC(=O)N4)CC2)c1C`, the enhancement was 2.84%.

With `O=C(CNC(=O)c1ccc(Cl)c(C(F)(F)F)c1)OC(C(=O)Nc1cc(C(F)(F)F)ccc1Cl)c1ccccc1` (stereo not drawn), the enhancement is -3.64%. For the molecule `Cc1ccccc1-c1nc2cc(NC(=O)c3cccc(OCCC(C)C)c3)ccc2o1`, the enhancement is -6.29%.

As to `COC(=O)c1cc(NC(=O)CN2CCN(C(C)=O)CC2)cc(C(=O)OC)c1`, the enhancement is 6.58%.

Regarding `Cc1cccc(-c2nc(SCc3ccc(Br)cc3)n3[nH]c(=O)cc3n2)c1`, the enhancement is 4.69%. With `CSCC(=O)N1CCCC(C(=O)c2cc(F)ccc2F)C1` (stereo not drawn), the enhancement was -3.7%. On to `O=c1c(=O)n(Cc2c(F)cccc2Cl)ccn1Cc1ccccc1`, for which the enhancement is 6.97%. For `Cc1oc(-c2ccccc2F)nc1CN1CCC(C(=O)NCCc2ccc(Cl)cc2)CC1`, the enhancement is 31.8% (active).

Regarding `COc1ccc(Nc2cc(=O)n(-c3ccccc3)c3c2c(=O)n(C)c(=O)n3C)cc1`, the enhancement was -11.6%.

Consider `CCOc1ccc(N(CC)C(=O)c2noc3c2COc2ccc(C)cc2-3)cc1`, for which the enhancement was -7.18%. With `COc1ccc(-c2cc(-c3ccccc3)nc3c2COc2ccc(Cl)cc2-3)cc1`, the enhancement is 2.02%. For the molecule `CCC(C)NC(=O)c1ccc(N2CCC3(CC2)OCCO3)c([N+](=O)[O-])c1` (stereo not drawn), the enhancement is -9.06%. As to `O=C(CN1CCN(c2ncccn2)CC1)Nc1ccccc1C(F)(F)F`, the enhancement was 0.988%. Consider `Cc1ccc(NC(=O)CCCn2c(=O)c3cccn3c3ccccc32)cc1Cl`, for which the enhancement was 1.3%. The same measure for `Cc1noc(C)c1-c1ccc2ncnc(NCc3ccc(F)c(F)c3)c2c1`: -4.49%. The same measure for `CCOC(=O)c1sc(NC(=O)/C=C/c2ccc(C(C)C)cc2)c(C(=O)OCC)c1C`: 0.66%; for `Cc1cc(-c2ccc(C)c(S(=O)(=O)N3c4ccccc4CC3C)c2)on1` (stereo not drawn): 0.217%.

Take `Cc1ccc(Cl)cc1N1CCN(C(=O)c2cnc3c(-c4ccc(F)cc4)c(C)nn3c2C)CC1`: the enhancement is -2.73%. In the case of `O=C(CSc1nnc(CNC(=O)c2ccccc2)n1-c1ccc(F)cc1)Nc1ccccc1F`, the enhancement is 1.22%. `CCn1nc(C)c(CNC(=O)C2CCC(=O)N(Cc3cccc(F)c3)C2)c1C` (stereo not drawn): the enhancement was 31.7% (active). `O=C(NCCCNCc1ccccc1)c1ccc(/C=N/O)nc1`: the enhancement was 15.9%. The same measure for `COC(=O)c1ccc(CNC(=O)C2CCC(=O)N(Cc3cccc(F)c3)C2)cc1` (stereo not drawn): -7.88%.

In the case of `N#Cc1nc(Nc2cccc(Cl)c2)nc(NC2CCCC2)n1`, the enhancement is -7.23%. With `O=C(CSc1ccc(-c2ccccn2)nn1)Nc1ccccc1`, the enhancement was -3.04%. `CCn1c(CN2CCC(C)CC2)nc2cc(NC(=O)c3ccccc3[N+](=O)[O-])ccc21`: the enhancement is 3.72%. The same measure for `COC(=O)c1c(NC(=O)C(C)Oc2ccc(Cl)c(C)c2)sc(C)c1C` (stereo not drawn): -3.22%. Turning to `C=CCOc1cccc(C2NC(=O)c3ccccc3O2)c1` (stereo not drawn), the enhancement was -1.8%. As to `O=c1[nH]c2cccnc2n(CCNc2ncc(C(F)(F)F)cc2Cl)c1=O`, the enhancement is 48.4% (active).

With `Cc1cc(Cl)ccc1OCC(=O)N(Cc1ccc(N(C)C)cc1)C1CCS(=O)(=O)C1` (stereo not drawn), the enhancement is -2.26%. Then `C=CCC1=C/C(=C\c2c(N)n3nc(CC(=O)N4CCOCC4)sc3nc2=O)C=C(OC)C1=O`, with 52.7% (active). Take `COc1ccc(NC(=O)CSc2nc3ccccc3[nH]2)cc1`: the enhancement is 39.7% (active).

As for `COc1ccc(Cl)cc1NC(=O)C(C)Sc1nc2c(c(=O)[nH]1)CCCC2` (stereo not drawn), the enhancement is 0.18%.

On to `COc1ccccc1Nc1c2c(nc3ccc(NC(=O)/C=C/c4cc(OC)c(OC)c(OC)c4)cc13)CCCC2`, for which the enhancement is 0.792%.

As for `Cc1ccccc1CC1(CO)CCCN(Cc2ccc3c(c2)OCCO3)C1` (stereo not drawn), the enhancement is 2.06%. Take `C/C(=N/NC(=O)CN1CCN(S(=O)(=O)c2ccc(Br)cc2)CC1)c1ccncc1`: the enhancement was 1.09%. With `COc1ccc(CCn2ccc(O)c(Cc3ccc(Cl)cc3Cl)c2=O)cc1OC`, the enhancement is 54.5% (active).

Take `Cc1cccc(NC(=O)CSc2nc3c([nH]c4ccccc43)c(=O)n2-c2cc(C)cc(C)c2)c1`: the enhancement is 1.49%. For `C/C(=N\NC(=O)c1cccc([N+](=O)[O-])c1)c1cccnc1`, the enhancement was 3.55%. Regarding `Cc1ccccc1N1CCN(S(=O)(=O)c2ccc3ccccc3c2)CC1`, the enhancement is -5.29%. For the molecule `CCOc1ccc(CCNC(=O)c2ccc3c(c2)sc2nc(-c4ccc(F)cc4)cn23)cc1OCC`, the enhancement is 0.915%. As for `OCC1(CCc2ccccc2)CCN(Cc2ccc3nsnc3c2)CC1`, the enhancement is -4.46%. As for `COc1cc(Cl)c(NC(=O)C(NS(=O)(=O)c2cccs2)C(C)C)c(OC)c1` (stereo not drawn), the enhancement is 8.88%. As for `Cc1nc2nc(NCc3cccc(Br)c3)[nH]n2c(=O)c1Cc1ccccc1`, the enhancement is 2.4%. Turning to `CCOC(=O)c1cc(-c2ccccc2)n(CCC(=O)Nc2ccccc2CC)c1C`, the enhancement was 14%.

As for `Cc1ccc(Cl)c(OCC(=O)N2CCc3ccccc3C2)c1`, the enhancement was 61.4% (active). On to `Cc1ccc(C(=O)Nc2cc3c(cc2N2CCCC2)n(C)c(=O)c(=O)n3C)cc1`, for which the enhancement is 32.4% (active).

Regarding `CCOc1ccc(CNC(=O)c2ccc3nc(CC)c(CC)nc3c2)cc1OC`, the enhancement is 1.32%. For `CC(CCCc1ccccc1)NC(=O)c1nn(-c2ccc(Cl)cc2)nc1CO` (stereo not drawn), the enhancement was -3.71%. Consider `CCOc1ccc(NC(=O)c2cc3c(=O)n(Cc4cccs4)ccc3nc2C)cc1`, for which the enhancement is 2.83%. As for `CCOc1ccccc1NC(=O)COc1ccc(S(=O)(=O)N2CCCC2)cc1`, the enhancement is 19.7%.

Turning to `COc1ccc(CCNC(=O)CCc2ccccc2O)cc1OC`, the enhancement was -5.5%. On to `O=C(NC1CCCCCCC1)c1cccs1`, for which the enhancement is -1.69%. `CC(=O)c1ccc(N2CCN(c3nc4c(S(=O)(=O)c5ccccc5)nnn4c4ccc(Cl)cc34)CC2)cc1`: the enhancement was 1.21%. For `COc1ccc(CN2CCN(C(=O)CCC(=O)Nc3nnc(C(C)C)s3)CC2)cc1F`, the enhancement was -5.21%. As for `N#Cc1c(N)nc2c3c(sc(=N)c2c1N)NC(=O)CC3c1ccccc1Cl` (stereo not drawn), the enhancement is 2.83%.

As for `CCOc1cccc2cc(-c3cn4c(n3)sc3cc(C)ccc34)c(=O)oc12`, the enhancement is -0.977%. On to `O=C1C(=O)N(CCCO)C(c2ccccc2)/C1=C(\O)c1ccc(Br)cc1` (stereo not drawn), for which the enhancement is 46.2% (active). Then `CC(C)(C)c1ccc(C(=O)N2CCC(c3nc(-c4ccc(S(=O)(=O)N5CCCC5)cc4)no3)CC2)cc1`, with -2.71%; and `Cc1nnc(SCC(=O)NCc2ccccc2Cl)c2nn(-c3ccccc3)c(C)c12`, with 4.74%.

Regarding `CCOc1cc(/C=C2\SC(N3CCCC(C)C3)=NC2=O)ccc1O` (stereo not drawn), the enhancement is -4.09%. Regarding `Cc1nn(C)cc1N1C(=O)c2cccc3c(N)ccc(c23)C1=O`, the enhancement is 30% (active).

Consider `O=C(C1CCN(C2CCN(Cc3cccc4c3OCO4)CC2)CC1)N1CCOCC1`, for which the enhancement is 2.59%.

Regarding `COc1cccc(-c2cc(C(=O)Nc3ccc(C)cc3)[nH]n2)c1`, the enhancement was -0.168%. Then `Cn1c(C(=O)N2CCCC(C(=O)NCc3ccccc3)C2)cc2sccc21` (stereo not drawn), with 4.18%. Consider `CC(C)Cn1c(C2CC(=O)N(c3ccccc3Cl)C2)nc2ccccc21` (stereo not drawn), for which the enhancement is -0.635%. Turning to `CCOc1ccccc1CNC(=O)c1ccc(-n2c(C)cc3c2CCC(C)C3)cc1` (stereo not drawn), the enhancement is -0.716%.

In the case of `COc1ccc(-c2csc(-c3c(N)c(C(=O)c4ccc(OC)c(OC)c4)n4ccccc34)n2)cc1`, the enhancement was 0.214%. Regarding `CCOc1cc(CN2CCCC(CO)(Cc3ccc(F)cc3F)C2)ccc1OC` (stereo not drawn), the enhancement was 45.4% (active). Then `O=C(NC1C2CC3CC(C2)CC1C3)c1ccc(N2CCNCC2)c([N+](=O)[O-])c1` (stereo not drawn), with 2.28%; and `Cc1cc(-c2ccccc2)n2nc(-c3ccccc3)cc2n1`, with 33% (active).

On to `COc1ccc(NC(=O)Cn2c(=O)n(CCC(C)C)c(=O)c3cccnc32)cc1Cl`, for which the enhancement is 5.35%. The same measure for `Cc1nc2cccnc2nc1C`: 1.62%.

For the molecule `COC(=O)/C(C#N)=C/c1occc1C`, the enhancement is 32.7% (active).

`Cc1ccc2oc(C(=O)Nc3ccc(S(=O)(=O)N4CCCCCC4)cc3)cc(=O)c2c1`: the enhancement was 0.734%.

Turning to `Cc1nc(NC(=O)CN(C)S(=O)(=O)c2ccc(Cl)cc2)sc1C`, the enhancement is 4.55%. As to `COc1ccc(-c2csc(Nc3ccccn3)n2)cc1`, the enhancement was 34.5% (active). `O=C1N=C(N2CCOCC2)S/C1=C\C=C/c1ccccc1`: the enhancement was -2.61%. The same measure for `CC(C)(C)c1ccc(OCC(=O)N2CCC(c3nc4ccccc4s3)CC2)cc1`: -1.99%.
